These results are taken from PubChem BioAssay (Tox21).

Assay [1] addresses Acetylcholinesterase (Homo sapiens) (UniProt P22303). The assay can be described thus: Acetylcholinesterase (AChE) small molecule antagonists: colormetric cell-based qHTS assay (AID 1347395). Note: nearly all actives have a fitted effect of over 30% in size. Note: potency is the fitted concentration of half-maximal effect. The note with it: SH-SY5Y cells AChE activity, colorimetric (Ellman); series mostly up to 115 µM. The essentials: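 SH-SY5Y cells attached overnight, exposed to compound 30 min at 37 C, then given DTNB/acetylthiocholine; after 90 min at 37 C, colorimetric thiocholine read gives cellular AChE activity.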
On the technique in general: Quantitative high-throughput screening tests each substance at several concentrations.

The target is the same in assay [2]. As to the kind of experiment: Acetylcholinesterase (AChE) small molecule antagonists: fluorescence cell-based qHTS assay (AID 1347398). Note: nearly all actives have a fitted effect of over 50% in size. Note: potency is the fitted concentration of half-maximal effect. The settings on record: SH-SY5Y cells; Potency: AChE activity; outcome: AChE activity; series mostly up to 115 µM. The essentials:
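SH-SY5Y, 2,000 cells/well, attached overnight; cmpd 30 min 37 C; acetylthiocholine/Thiolite Green cocktail 40 min RT; fluorescence Ex/Em 490/520 nm.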

Assay [3] shares this target. The assay can be described thus: Acetylcholinesterase (AChE) small molecule antagonists: enzyme-based qHTS assay with human liver microsomes (AID 1347399). Note: nearly all actives have a fitted effect of over 60% in size. The settings on record: Potency: qHTS inhibition; outcome: qHTS inhibition; series mostly up to 115 µM. In outline:
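Recombinant human AChE (50 mU/mL in the enzyme mix) and human liver microsomes (0.25 mg/mL final) were preincubated with compound and NADPH (0.25 mg/mL final) for 30 min at 37 C. Acetylthiocholine/DTNB was then added; thiocholine was read colorimetrically after 10 min at room temperature.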

Results filed as inconclusive are left out. Active and inactive are the calls of the source. Calls come from the whole dose curve.

Sequence of Acetylcholinesterase (Homo sapiens) (P22303 whole entry, looked up): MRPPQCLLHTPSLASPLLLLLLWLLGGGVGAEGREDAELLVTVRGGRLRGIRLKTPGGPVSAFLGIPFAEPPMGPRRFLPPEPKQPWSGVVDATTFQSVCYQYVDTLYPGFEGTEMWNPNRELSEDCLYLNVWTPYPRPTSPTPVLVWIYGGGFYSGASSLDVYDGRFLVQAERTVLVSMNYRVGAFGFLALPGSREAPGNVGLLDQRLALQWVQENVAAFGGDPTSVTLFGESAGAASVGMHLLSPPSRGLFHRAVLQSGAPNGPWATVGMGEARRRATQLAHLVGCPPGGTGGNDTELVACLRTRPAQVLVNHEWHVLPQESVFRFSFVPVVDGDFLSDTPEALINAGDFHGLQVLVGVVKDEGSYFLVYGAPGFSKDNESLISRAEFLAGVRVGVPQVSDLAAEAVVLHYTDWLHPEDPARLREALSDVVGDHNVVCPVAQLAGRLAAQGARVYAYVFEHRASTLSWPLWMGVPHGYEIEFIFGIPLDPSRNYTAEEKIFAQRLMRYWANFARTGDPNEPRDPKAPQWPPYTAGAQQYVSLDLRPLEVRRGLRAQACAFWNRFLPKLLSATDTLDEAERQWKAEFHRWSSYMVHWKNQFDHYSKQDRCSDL

Regarding `O=c1c2ccccc2nnn1CCl`, the Potency result in assay [1], in assay [2] and in assay [3] was “inactive” each time.

`Cn1c(=O)cc(Oc2ccc(F)cc2F)c2cnc(NCC(C)(C)O)nc21`: the Potency in assay [1] and in assay [2] was 28.3 µM (active) each time. In assay [3], the Potency result is “inactive”.

For `CN1CCN(c2ccccc2/C=C2\SCCN(c3ccc(Cl)c(Cl)c3)C2=O)CC1`, the Potency result in assay [1] and in assay [3] was “inactive” each time. Also, the Potency in assay [2] is 39.9 µM (active).

With `ON(Cc1ccccc1)Cc1ccccc1`, the Potency result in assay [1], in assay [2] and in assay [3] was “inactive” each time.

Consider `c1ccc(C[P+](c2ccccc2)(c2ccccc2)c2ccccc2)cc1`, for which the Potency is 71 µM (active) in assay [1] and 12.6 µM (active) in assay [2]. The Potency result in assay [3] is “inactive”.

With `NC(=O)C1(N2CCCCC2)CCN(CCCN2c3ccccc3CCc3ccc(Cl)cc32)CC1`, the Potency result in assay [1], in assay [2] and in assay [3] was “inactive” each time.

For the molecule `C=CC[N+]1([C@H]2C[C@H]3[C@@H]4CC[C@H]5C[C@H](OC(C)=O)[C@@H](N6CCCCC6)C[C@]5(C)[C@H]4CC[C@]3(C)[C@H]2OC(=O)CC)CCCCC1`, the figures for the Potency in assay [1] and in assay [2] were 27.5 µM (active) and 13.8 µM (active), respectively. The Potency result in assay [3] was “inactive”.

As for `C[Si]1(C)O[Si](C)(C)O[Si](C)(C)O1`, the Potency entry in assay [1], in assay [2] and in assay [3] was “inactive” each time.

On to `O=S(=O)(O)c1ccccc1O`, for which the Potency result in assay [1], in assay [2] and in assay [3] was “inactive” each time.

Take `CN(C)CCCNCCCN`: the Potency in assay [1] and in assay [2] was 35.4 µM (active) in each case. For the same molecule, in assay [3], the Potency result is “inactive”.

Consider `C1=CCC(c2ccccc2)CC1` (centres undefined), for which the Potency result in assay [1], in assay [2] and in assay [3] was “inactive” each time.

Take `CCN(CC)c1cccc(O)c1`: the Potency in assay [1] was 36.3 µM (active); in assay [2] it was 32.4 µM (active). Further, in assay [3], the Potency entry is “inactive”.

Consider `CCc1cc(SCc2sc(-c3ccc(C(F)(F)F)cc3)nc2CN2CCN(c3ccc(OC)cc3)CC2)ccc1OCC(=O)O`, for which the Potency result in assay [1], in assay [2] and in assay [3] was “inactive” throughout.
